The record followed here is PubChem BioAssay (Tox21).

In assay [1] the target is Retinoic acid receptor RXR-alpha (Homo sapiens) (UniProt P19793). The assay can be described thus: qHTS assay to identify small molecule agonists of the RXR signaling pathway (AID 1159527; calls by dose curve; further: nearly all actives have a fitted effect of over 35% in size). The method in brief:
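Beta-lactamase reporter assay, agonist format. Engineered HEK 293T line, charcoal-stripped FBS at 2%, overnight (16 hr) exposure, fluorescence at 460 and 530 nm after 405 nm excitation.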

Assay [2] can be described thus: qHTS assay to identify small molecule agonists of the RXR signaling pathway - cell viability counter screen (AID 1159529).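 Further: HEK 293T cells carrying an RXR-alpha UAS beta-lactamase reporter; series mostly up to about 77 µM; nearly all actives have a fitted effect of over 50% in size.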 Put shortly: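 Same-well viability check after the LiveBLAzer FRET read: CellTiter-Glo added, luminescence measured after 30 min at room temperature. Reporter HEK 293T cells had been treated with compounds for 16 hr following a 5 hr preincubation.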

Assay [3] can be described thus: qHTS assay to identify small molecule antagonists of the retinoid acid receptor (RAR) signaling pathway - cell viability counter screen (AID 1159551). Further: nearly all actives have a fitted effect of over 35% in size. Put shortly:
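C3RL4 cells were seeded overnight at 37 C, then treated with compounds plus 1 uM (final) retinol for 6 h at 37 C. Viability was read as ATP by CellTiter-Glo luminescence after 30 min at room temperature.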
Background: qHTS replaces the single test concentration by a dilution series.

A short description of assay [4]: qHTS assay to identify small molecule antagonists of the estrogen related receptor (ERR) signaling pathway - cell viability counter screen (AID 1224818).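 Further: series mostly up to about 46 µM; viability measured after 17.5 h of compound exposure.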 The method in brief:
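ERR reporter cells plated 6 h at 37 C/5% CO2, then compounds in DMSO pin-transferred and incubated 17.5 h at 37 C. Viability read as CellTiter-Fluor fluorescence after 30 min at 37 C.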

The nature of assay [5]: qHTS assay to identify small molecule antagonists of the estrogen related receptor (ERR) signaling pathway (AID 1224819;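 further: luminescence from an ERR-driven luciferase reporter measured with One-Glo reagent; series mostly up to about 46 µM; nearly all actives have a fitted effect of over 50% in size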). Put shortly:
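ERR reporter cells were plated at 2,000 cells/well and left 6 h at 37 C/5% CO2 before pin-tool transfer of compounds in DMSO. After 18 h at 37 C, One-Glo was added and luminescence was read 30 min later at room temperature.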

The nature of assay [6]: qHTS assay to identify small molecule agonists of the estrogen related receptor (ERR) signaling pathway (AID 1224820). The method in brief:
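Quantitative HTS of the LOPAC library used NTP ERR reporter cells treated 18 h at 37 C. Signal is luminescence after One-Glo addition and a 30 min room-temperature incubation.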

In assay [7] the test system is estrogen-related receptor alpha (ERRalpha) with PGC-1alpha coactivator, human. As to the kind of experiment: qHTS assay to identify small molecule antagonists of the estrogen related receptor signaling pathway with the pleiotropic PPARgamma coactivator (PGC) (AID 1224821; calls by dose curve;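 further: series mostly up to about 46 µM; lower luminescence signal means antagonism of PGC/ERR signalling; nearly all actives have a fitted effect of over 50% in size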). The method in brief:
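Quantitative HTS for antagonism: PGC/ERR cells received compounds after 6 h attachment and were incubated 18 h at 37 C, with luminescence (One-Glo) as the endpoint.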

Assay [8] in a line: qHTS assay to identify small molecule antagonists of the estrogen related receptor signaling pathway with the pleiotropic PPARgamma coactivator (PGC) cell viability counter screen (AID 1224822; further: series mostly up to about 46 µM). The method in brief:
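PGC/ERR cells were seeded at 2,000 cells/well, rested 6 h at 37 C/5% CO2, then given compounds in DMSO by pin tool and incubated 17.5 h at 37 C. Viability came from CellTiter-Fluor fluorescence after 30 min.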

Assay [9] can be described thus: qHTS assay to identify small molecule agonists of the estrogen related receptor signaling pathway with the pleiotropic PPARgamma coactivator (PGC) (AID 1224823). The method in brief:
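Cell-based luciferase assay in the NTP-supplied PGC/ERR line, 2,000 cells/well; 18 h compound exposure at 37 C, luminescence after One-Glo.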

Assay [10] can be described thus: qHTS assay to identify small molecule antagonists of the estrogen related receptor (ERR) signaling pathway from Tox21 library - cell viability counter screen (AID 1224834). Further: nearly all actives have a fitted effect of over 30% in size. Put shortly:
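ERR reporter cells were plated 6 h before compound addition, then exposed to test compounds in DMSO for 17.5 h at 37 C. Viability was read as CellTiter-Fluor fluorescence after a 30-minute incubation at 37 C.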

The target in assay [11] is Luciferin 4-monooxygenase (Photinus pyralis) (UniProt P08659). As to the kind of experiment: qHTS assay to identify small molecule inhibitors of firefly luciferase (AID 1224835). Further: series mostly up to about 120 µM; nearly all actives have a fitted effect of over 25% in size. Put shortly: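 Quantitative HTS format; KM concentrations of both substrates. Purified P. pyralis FLuc activity quantified from luminescence images.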
Assay [12] can be described thus: qHTS assay to identify small molecule agonists of the constitutive androstane receptor (CAR) signaling pathway - cell viability counter screen (AID 1224836). Further: series mostly up to about 92 µM; nearly all actives have a fitted effect of over 45% in size. The method in brief: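 Compound titrations (15 concentrations) went onto HepG2-CYP2B6-hCAR cells 4 h after seeding, alongside PK11195 at a final 0.75 uM; a 23 h, 37 C/5% CO2 incubation preceded CellTiter-Fluor viability measurement.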

Assay [13] can be described thus: qHTS assay to identify small molecule antagonists of the constitutive androstane receptor (CAR) signaling pathway - cell viability counter screen (AID 1224837). Further: series mostly up to about 92 µM; nearly all actives have a fitted effect of over 45% in size. Put shortly:
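HepG2 cells stably expressing hCAR and a CYP2B6-2.2kb reporter were plated and pre-incubated 4 hr at 37 C/5% CO2, then given compounds at 15 concentrations plus 50 nM CITCO (final). After 23 hr, viability was read by CellTiter-Fluor fluorescence.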

Assay [14] in a line: qHTS assay to identify small molecule antagonists of the estrogen related receptor signaling pathway with the pleiotropic PPARgamma coactivator (PGC) from Tox21 10K library - cell viability counter screen (AID 1224840; active means well fitted cell-killing curve with a large enough effect in the repeat runs, not every such curve was filed as active; further: nearly all actives have a fitted effect of over 40% in size). The method in brief:
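PGC/ERR cells were seeded at 2,000 cells/well and left 6 hours at 37 C/5% CO2 before pin-tool addition of compounds in DMSO. After 17.5 hours at 37 C, CellTiter-Fluor was added and fluorescence read 30 minutes later.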

A short description of assay [15]: qHTS assay to identify small molecule antagonists of the estrogen related receptor signaling pathway with the pleiotropic PPARgamma coactivator (PGC) from Tox21 10K library (AID 1224841; call rule not given here; further: series mostly up to about 92 µM; actives are mostly falling curves and most rising ones were filed inactive; nearly all actives have a fitted effect of over 50% in size). Put shortly:
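PGC/ERR reporter cells were seeded at 2,000 cells/well and held 6 hours at 37 C/5% CO2 before pin-tool addition of compounds in DMSO. After 18 hours at 37 C, One-Glo was added and luminescence read after 30 minutes at room temperature.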

A short description of assay [16]: qHTS assay to identify small molecule agonists of the estrogen related receptor signaling pathway with the pleiotropic PPARgamma coactivator (PGC) from Tox21 10K library (AID 1224842). Further: nearly all actives have a fitted effect of over 15% in size. The method in brief:
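PGC/ERR reporter cells (NTP line) were seeded 2,000 per well, rested 6 h at 37 C/5% CO2, then pin-dosed with compounds in DMSO for 18 h at 37 C; luciferase read by One-Glo luminescence after 30 min at room temperature.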

Assay [17] in a line: qHTS assay to identify small molecule agonists of the retinoic acid receptor (RAR) signaling pathway (AID 1159553). The method in brief: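 C3RL4 cells carrying a RARE luciferase reporter were plated overnight at 37 C, then exposed to compounds in DMSO for 6 hr at 37 C and 5% CO2. Luminescence was read 30 min after luciferase reagent addition at room temperature.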
For assay [18], the target named is Nuclear receptor subfamily 1 group I member 3 (Homo sapiens) (UniProt Q14994). The assay can be described thus: qHTS assay to identify small molecule antagonists of the constitutive androstane receptor (CAR) signaling pathway (AID 1224838). Further: nearly all actives have a fitted effect of over 40% in size. Put shortly: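 HepG2 cells stably co-transfected with hCAR and a CYP2B6-2.2kb luciferase reporter were seeded 4 h before compound addition at 15 concentrations. Cells were stimulated with 50 nM CITCO (final) for 24 h at 37 C; luciferase luminescence was then read.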

For assay [19] the target is unchanged. As to the kind of experiment: qHTS assay to identify small molecule agonists of the constitutive androstane receptor (CAR) signaling pathway (AID 1224839). Further: nearly all actives have a fitted effect of over 15% in size. Further: potency means the concentration at half of the fitted maximal effect. Put shortly:
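In this screen, CAR-driven CYP2B6 promoter activity is measured by luminescence in HepG2-CYP2B6-hCAR cells after 24 h with test compounds and 0.75 uM PK11195 (final concentration).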

Assay [20] in a line: qHTS assay to identify small molecule antagonists of the retinoic acid receptor (RAR) signaling pathway (AID 1159552; further: nearly all actives have a fitted effect of over 50% in size). Put shortly:
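Readout: luciferase luminescence, 30 min post-reagent at RT. Setup: C3RL4 RARE reporter cells, compounds plus retinol 1 uM final, 6 hr incubation at 37 C and 5% CO2.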

Results filed as inconclusive are left out. Values without a mark were called inactive. Active and inactive are the calls of the source. Unless noted, the call rests on the fitted dose curve; in most records, active means well fitted curve in the direction sought with a large enough effect in the repeat runs; inconclusive means weak or mixed curves; inactive means no such curve, though single readings can be large; an effect the other way counts as inactive or inconclusive.

Nuclear receptor subfamily 1 group I member 3 (Homo sapiens), sequence (Q14994 whole entry, looked up): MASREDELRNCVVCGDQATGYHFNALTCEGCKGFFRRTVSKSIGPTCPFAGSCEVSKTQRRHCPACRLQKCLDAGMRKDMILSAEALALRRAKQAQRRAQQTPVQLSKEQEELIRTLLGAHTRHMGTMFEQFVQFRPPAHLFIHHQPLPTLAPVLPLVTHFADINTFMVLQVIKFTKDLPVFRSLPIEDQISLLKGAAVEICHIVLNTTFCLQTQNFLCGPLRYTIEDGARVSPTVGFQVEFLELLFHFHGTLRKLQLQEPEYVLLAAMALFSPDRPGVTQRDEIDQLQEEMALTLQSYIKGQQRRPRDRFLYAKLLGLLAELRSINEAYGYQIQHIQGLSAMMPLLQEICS
Luciferin 4-monooxygenase (Photinus pyralis), sequence (P08659 whole entry, looked up): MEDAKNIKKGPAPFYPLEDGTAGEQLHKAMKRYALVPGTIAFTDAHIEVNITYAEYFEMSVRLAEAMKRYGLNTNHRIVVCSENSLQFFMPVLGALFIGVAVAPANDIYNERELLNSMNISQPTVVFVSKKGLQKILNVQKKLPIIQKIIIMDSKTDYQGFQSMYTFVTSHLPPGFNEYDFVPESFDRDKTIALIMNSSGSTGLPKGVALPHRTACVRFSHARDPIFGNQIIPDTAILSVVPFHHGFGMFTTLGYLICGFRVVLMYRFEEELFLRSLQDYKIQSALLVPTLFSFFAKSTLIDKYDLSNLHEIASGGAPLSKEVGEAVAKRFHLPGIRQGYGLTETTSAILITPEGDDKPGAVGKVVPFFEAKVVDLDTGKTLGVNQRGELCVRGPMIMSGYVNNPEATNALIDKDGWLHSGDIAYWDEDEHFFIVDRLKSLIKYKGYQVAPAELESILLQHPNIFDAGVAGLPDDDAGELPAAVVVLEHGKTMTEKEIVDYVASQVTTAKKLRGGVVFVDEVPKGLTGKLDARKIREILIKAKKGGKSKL
Retinoic acid receptor RXR-alpha (Homo sapiens), sequence (P19793 whole entry, looked up): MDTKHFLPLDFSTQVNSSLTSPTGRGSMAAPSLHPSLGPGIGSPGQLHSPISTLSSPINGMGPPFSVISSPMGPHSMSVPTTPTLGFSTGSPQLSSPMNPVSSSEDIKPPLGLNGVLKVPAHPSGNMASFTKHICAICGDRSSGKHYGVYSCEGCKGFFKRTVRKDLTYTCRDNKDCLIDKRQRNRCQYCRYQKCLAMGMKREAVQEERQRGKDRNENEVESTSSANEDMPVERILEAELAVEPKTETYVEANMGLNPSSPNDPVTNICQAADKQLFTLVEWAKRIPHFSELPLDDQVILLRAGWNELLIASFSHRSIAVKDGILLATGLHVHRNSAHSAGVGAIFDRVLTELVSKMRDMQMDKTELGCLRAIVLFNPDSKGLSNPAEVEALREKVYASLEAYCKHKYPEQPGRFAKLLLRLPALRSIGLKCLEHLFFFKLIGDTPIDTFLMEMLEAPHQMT

Regarding `COc1ccc(C2CNC(=O)C2)cc1OC1CCCC1` (centres undefined), the Potency result in assay [1], in assay [10], in [11], in assay [12], in [13] and in [15] was “inactive” throughout. For the same compound, the compound was called inactive in assay [2], in assay [3], in [4], in assay [5], in assay [6] and in assay [7]. The call in assay [8], in [9], in assay [14] and in assay [16] was inactive.
With `NC(CO)C(=O)NNCc1ccc(O)c(O)c1O` (centres undefined), the Potency result in assay [1], in assay [10], in [11], in assay [12], in assay [13] and in [15] was “inactive” each time. The outcome in assay [2], in assay [3], in [4], in [5], in assay [6] and in assay [7] was inactive. Besides, the call in assay [8], in assay [9], in assay [14] and in [16] was inactive.
Take `O=Cc1ccc(Cl)c(Cl)c1`: the Potency entry in assay [1], in assay [17], in assay [10], in assay [11], in assay [12] and in assay [13] was “inactive” throughout. For the same compound, the compound was classed as inactive in [2], in assay [3] and in [14].
Turning to `CC(C)=O`, the Potency entry in [1], in assay [17], in assay [10], in assay [11], in assay [12] and in assay [13] was “inactive” throughout. Besides, the Potency entry in assay [19] is “inactive”. Further, the call in assay [2], in [3], in [18] and in assay [14] was inactive.
`O=C(O)Cc1ccc(Cl)cc1Cl`: the Potency entry in assay [1], in assay [10], in [12] and in assay [13] was “inactive” throughout. Besides, the outcome in [2], in assay [3], in [20] and in [14] was inactive.
For the compound `NCCS`, the Potency result in assay [1], in [10], in [11], in [12], in [13] and in assay [15] was “inactive” throughout. Moreover, the outcome in assay [2], in assay [3], in assay [4], in assay [5], in assay [6] and in [7] was inactive. The call in assay [8], in assay [9], in [14] and in [16] was inactive.
`CCCCCCCCC1CCC(=O)O1` (centres undefined): the Potency result in assay [1], in assay [10], in [11], in assay [13] and in assay [15] was “inactive” each time. The call in assay [2], in assay [3], in [20], in assay [18], in [14] and in assay [16] was inactive. The Potency in assay [19] was 30.6 µM (active).
Consider `O=S(=O)(O)c1cc(O)c2ccc(Nc3ccccc3)cc2c1`, for which the Potency entry in [1], in assay [12], in [13] and in assay [19] was “inactive” each time. Also, the compound was classed as inactive in [2], in assay [3], in assay [20], in assay [18] and in assay [14].
For the compound `CC(=O)CCCCn1c(=O)c2c(ncn2C)n(C)c1=O`, the Potency entry in assay [1], in assay [10], in assay [11], in assay [12], in assay [13] and in assay [15] was “inactive” in each case. Also, the compound was called inactive in assay [2], in assay [3], in assay [4], in [5], in assay [6] and in assay [7]. For the same compound, the result in assay [8], in assay [9], in assay [14] and in [16] was inactive.
Turning to `O=C(O)c1ccc(Cl)cc1Cl`, the Potency result in assay [1], in assay [10] and in assay [13] was “inactive” throughout. In addition, the compound was classed as inactive in assay [2], in assay [3], in assay [20] and in assay [14].
Take `O=C(OCC(O)CO)c1ccccc1Nc1ccnc2c(C(F)(F)F)cccc12` (centres undefined): the Potency result in assay [1], in [17], in assay [12], in assay [13] and in [19] was “inactive” throughout. The compound was called inactive in assay [2], in assay [3], in [18] and in assay [14].
